# CYP2C19 inh: blockers of cytochrome P450 2C19 activity – biochemical, luminescence, ADME assay, primary screen; CYP2C19 Supersomes, luciferin-H EGE luminescence, 30 min; inhibition, % at 5 µM; 96,000 compounds, 21% hits; AID 778, 2007;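 active means CYP2C19 inhibition above a set limit at 5 µM in the primary screen, cut at about 50% in these data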;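 further: plate controls were negative control wells for no effect and 2.5 mM tranylcypromine positive control for full effect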
# Pyk2 oligo antag: antagonists of Pyk2 self-association, primary screen, Q293 cells, FERM NanoBiT luminescence, HTS. Protein-tyrosine kinase 2-beta (Homo sapiens), Q14289. z-score (the deposit names both 25 µM and 10 µM). active compounds read low. 99,000 compounds, 0.83% hits;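 active means Z-score of -3 or lower, scaled per plate to the spread of control and sample wells; inactive means z-score above -3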;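 further: negative z-score means lost luminescence so less FERM oligomerization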
# CYP2C9 inh: blockers of cytochrome P450 2C9 activity – biochemical, luminescence, ADME assay, primary screen. P11712. CYP2C9 Supersomes, luciferin-H conversion. inhibition, % at 5 µM. 96,000 compounds, 20% hits;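 active means blocking of liver enzyme CYP2C9 beyond about 50% at 5 µM, limit read from the data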
# CYP2C19 act: human CYP2C19 activators, primary screen, biochemical, luminescence. Cytochrome P450 2C19 (Homo sapiens), P33261. recombinant CYP2C19, luciferin-H EGE luminescence; active compounds read high; 0 = fully inhibited enzyme, 1 = untreated enzyme. activation factor at 5 µM. 96,000 tested, under 10 active. AID 1025, 2008;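 active means activation factor of at least 2 at 5 µM in the primary screen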;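 further: 0 = wells with 2.5 mM tranylcypromine and 1 = vehicle-only wells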
# Cav32 inh: Cav3.2 calcium influx blockers – cell-based, Fluo-4 calcium fluorescence, FDSS, MLSMR library, primary screen. 100,000 compounds, 4% hits. Cav3.2-expressing cells; active compounds read low. AID 449739, 2010. B-score at 10 µM. Voltage-dependent T-type calcium channel subunit alpha-1H (Homo sapiens), O95180;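 active means single-dose well whose peak fluorescence ratio is a statistical outlier from its plate by either plate-standardised score or position-corrected B-score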
# Target sequence (O95180 whole entry, looked up): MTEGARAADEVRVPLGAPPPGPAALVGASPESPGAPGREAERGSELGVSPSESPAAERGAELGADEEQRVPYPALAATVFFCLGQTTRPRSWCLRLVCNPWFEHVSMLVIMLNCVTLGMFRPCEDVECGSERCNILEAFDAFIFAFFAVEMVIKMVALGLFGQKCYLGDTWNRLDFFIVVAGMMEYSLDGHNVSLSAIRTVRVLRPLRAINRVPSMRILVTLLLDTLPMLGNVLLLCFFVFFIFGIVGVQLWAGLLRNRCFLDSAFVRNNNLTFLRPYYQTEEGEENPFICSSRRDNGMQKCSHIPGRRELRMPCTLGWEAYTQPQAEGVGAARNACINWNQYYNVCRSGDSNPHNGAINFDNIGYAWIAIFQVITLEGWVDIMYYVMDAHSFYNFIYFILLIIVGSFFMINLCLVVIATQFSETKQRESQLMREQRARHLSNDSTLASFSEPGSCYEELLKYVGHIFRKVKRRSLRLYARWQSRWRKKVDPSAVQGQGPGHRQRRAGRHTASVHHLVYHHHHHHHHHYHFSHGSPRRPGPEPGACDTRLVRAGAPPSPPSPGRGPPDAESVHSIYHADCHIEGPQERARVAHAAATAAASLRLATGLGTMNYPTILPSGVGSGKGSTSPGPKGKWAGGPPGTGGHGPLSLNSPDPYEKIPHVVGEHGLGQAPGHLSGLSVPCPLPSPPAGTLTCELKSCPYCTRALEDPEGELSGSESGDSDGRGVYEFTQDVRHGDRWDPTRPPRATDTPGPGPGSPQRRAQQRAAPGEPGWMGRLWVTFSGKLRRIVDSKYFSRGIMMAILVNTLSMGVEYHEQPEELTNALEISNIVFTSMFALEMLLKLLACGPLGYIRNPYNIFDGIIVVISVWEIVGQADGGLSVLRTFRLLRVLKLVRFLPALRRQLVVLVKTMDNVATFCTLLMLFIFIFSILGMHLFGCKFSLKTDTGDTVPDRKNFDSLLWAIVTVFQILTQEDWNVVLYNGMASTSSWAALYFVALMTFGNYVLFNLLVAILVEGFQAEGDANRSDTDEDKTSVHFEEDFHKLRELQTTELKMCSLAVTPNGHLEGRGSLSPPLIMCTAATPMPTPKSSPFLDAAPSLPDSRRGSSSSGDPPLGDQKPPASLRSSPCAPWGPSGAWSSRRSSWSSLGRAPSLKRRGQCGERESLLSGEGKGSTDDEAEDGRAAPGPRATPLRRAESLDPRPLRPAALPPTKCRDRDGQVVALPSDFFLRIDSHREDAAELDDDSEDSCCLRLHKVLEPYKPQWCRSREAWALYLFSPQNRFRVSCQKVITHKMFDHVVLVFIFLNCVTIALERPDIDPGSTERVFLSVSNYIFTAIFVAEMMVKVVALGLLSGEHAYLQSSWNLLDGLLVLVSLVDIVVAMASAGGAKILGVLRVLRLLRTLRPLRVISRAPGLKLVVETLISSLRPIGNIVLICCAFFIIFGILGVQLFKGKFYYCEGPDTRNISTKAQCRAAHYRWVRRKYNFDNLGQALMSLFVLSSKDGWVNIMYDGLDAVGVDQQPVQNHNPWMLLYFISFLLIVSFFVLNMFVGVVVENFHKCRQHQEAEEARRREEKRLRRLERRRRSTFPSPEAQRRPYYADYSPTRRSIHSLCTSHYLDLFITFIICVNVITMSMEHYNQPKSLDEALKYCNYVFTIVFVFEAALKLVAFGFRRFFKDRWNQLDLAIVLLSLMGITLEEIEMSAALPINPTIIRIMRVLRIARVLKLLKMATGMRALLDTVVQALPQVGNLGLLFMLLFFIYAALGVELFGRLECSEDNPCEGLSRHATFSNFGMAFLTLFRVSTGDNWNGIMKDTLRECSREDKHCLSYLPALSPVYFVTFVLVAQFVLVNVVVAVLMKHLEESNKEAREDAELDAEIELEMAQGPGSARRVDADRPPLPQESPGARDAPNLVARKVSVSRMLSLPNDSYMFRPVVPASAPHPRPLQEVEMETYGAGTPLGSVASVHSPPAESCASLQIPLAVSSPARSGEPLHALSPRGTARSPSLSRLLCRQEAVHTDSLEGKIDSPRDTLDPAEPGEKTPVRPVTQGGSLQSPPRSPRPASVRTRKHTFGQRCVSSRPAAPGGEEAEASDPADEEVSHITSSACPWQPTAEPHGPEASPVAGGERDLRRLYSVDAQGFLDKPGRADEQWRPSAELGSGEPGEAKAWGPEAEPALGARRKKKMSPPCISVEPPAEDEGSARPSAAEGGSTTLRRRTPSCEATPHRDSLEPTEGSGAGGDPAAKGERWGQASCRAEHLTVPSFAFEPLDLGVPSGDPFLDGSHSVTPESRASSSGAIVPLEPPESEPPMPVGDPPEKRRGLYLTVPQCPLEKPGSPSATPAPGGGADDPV
# CYP2C9 activ: human CYP2C9 activators, primary screen, biochemical, luminescence | Cytochrome P450 2C9 (Homo sapiens), P11712 | recombinant CYP2C9, luciferin-H conversion; active compounds read high; factor 1 = untreated enzyme, 0 = blocked | activation factor at 5 µM | 96,000 compounds, 1.4% hits | AID 1024, 2008;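 active means activation factor of 2 or more for CYP2C9 at a 5 µM dose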;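 further: 0 = sulfaphenazole-blocked wells and 1 = vehicle-only wells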
# Active calls of the source: *; . = no result shown. This is a sample that favours compounds with a hit; in the whole collection about 27% have one here.
SMILES,CYP2C19 inh,Pyk2 oligo antag,CYP2C9 inh,CYP2C19 act,Cav32 inh,CYP2C9 activ
O=C(N/N=C/c1ccc2ccccc2c1)c1ccc(COc2ccc3c(c2)CCC3)o1,48,0.74,48,0.5,-4.2,0.5
COc1ccc(CCNC2=C(Cl)C(=O)N(CCc3ccccc3)C2=O)cc1OC,60*,0.49,58*,0.4,-0.13,0.4
N#Cc1c(N)nc2c3c(sc(=N)c2c1N)NC(=O)CC3c1ccccc1 (configuration not stated),73*,-1.5,12,0.3,-0.3,0.9
Cc1cc(=O)oc2cc(OCC(=O)N3CCOCC3)ccc12,.,0.55,.,.,-0.017,.
CCOC(=O)c1sc(NC(=O)CSc2nnc(Cc3ccccc3)o2)c(C(=O)OCC)c1C,54*,-0.51,78*,0.5,-1.9,0.2
O=C1NC(c2ccc3c(c2)OCO3)Oc2ccccc21 (configuration not stated),96*,1.1,79*,0,0.75,0.2
O=C(CCCn1c(=S)[nH]c2cc3c(cc2c1=O)OCO3)NC1CC1,-3,1.3,29,1,0.02,0.7
COC(=O)c1ccc(C(=O)OC)c(NC(=O)COC(=O)CC2CC3CCC2C3)c1 (configuration not stated),31,-0.49,38,0.7,-1.4,0.6
O=C(COc1ccccc1)Nc1ccccc1N1CCN(c2ccc(F)cc2)CC1,-4,-0.89,8,1,.,0.9
Cc1cc2ccccc2cc1CN1CCOCC1,58*,0.63,-1,0.4,-0.75,1
CCOC(=O)c1nnn(CC(=O)N2N=C(c3ccc(Cl)cc3)CC2c2ccccc2)c1C(=O)OCC (configuration not stated),.,-0.79,.,.,-0.071,.
O=C(CSc1nnc2scc(-c3ccccc3)n12)NCC1CCCO1 (configuration not stated),15,0.05,-10,0.9,0.55,1.1
O=C(CNc1ccccc1-c1ccccc1)NCc1ccccc1,.,-0.3,.,.,.,.
CCn1c(SCC(=O)Nc2nc(C)cs2)nnc1-c1cccnc1,23,-0.24,3,0.8,-0.009,1
CCOC(=O)C1CCCN(C(=O)CSc2nccn2C)C1 (configuration not stated),55*,-0.02,15,0.4,0.43,0.8
O=C(CCN1CCc2ccccc2C1)Nc1ccccc1F,.,0.06,.,.,-0.034,.
Nc1[nH]n2c(=O)c3c(nc2c1N=Nc1ccccc1)CCCC3,5,0.12,34,0.9,-9.6*,0.7
O=S(=O)(c1cc(Cl)ccc1Cl)N1CCCC1,56*,0.01,-248,0.4,-0.24,3.5*
CCSc1nc2ccccc2n1CC(=O)OC,-6,-0.13,-21,1.1,0.025,1.2
O=c1c2ccccc2nc(SCc2nc(-c3ccccc3)no2)n1-c1ccc(F)cc1,16,.,59*,0.8,-4.5*,0.4
CCn1c2ccccc2c2cc(/C(C)=N/O)ccc21,22,-0.55,50,0.8,.,0.5
Cc1occc(=O)c1OC(=O)Nc1ccccc1,-15,-0.09,-13,1.1,-0.28,1.1
Cc1ccc(-c2cc(-c3ccccc3Cl)[nH]n2)c(O)c1,22,-0.42,22,0.8,0.03,0.8
O=C(N[C@@H](Cc1ccccc1)C(=O)OCc1ccccc1)c1nc[nH]c1C(=O)N1CCc2ccccc2C1,.,.,.,.,-1.4,.
CCCC1Cc2nc(N3CCCCC3)c(C#N)cc2CO1 (configuration not stated),73*,0.06,86*,0.3,-0.53,0.1
SMILES,CYP2C19 inh,Pyk2 oligo antag,CYP2C9 inh,CYP2C19 act,Cav32 inh,CYP2C9 activ
C=CCNC(=O)c1ccc(Sc2ccccc2)c([N+](=O)[O-])c1,76*,-0.98,70*,0.2,.,0.3
CCOC(=O)Cn1c(=O)oc2cc(S(=O)(=O)N3CCCc4ccccc43)ccc21,77*,.,77*,0.2,.,0.2
COc1cc(OC)c2ccc(=O)oc2c1C(CCN1CCN(c2ccccc2)CC1)c1ccc(N(C)C)cc1 (configuration not stated),.,.,.,.,-1.6,.
COC(=O)CCCC1=CC2=CC(=O)C(C)(OC(=O)c3cccs3)C(=O)C2=CN1C1CCCCC1 (configuration not stated),.,.,.,.,1.4,.
CC12CC(NC(=O)N1CCc1ccccc1)c1ccccc1O2 (configuration not stated),79*,0.98,29,0.2,-0.24,0.7
Cc1ccc(NC(=S)c2nc3ccccc3[nH]2)cc1,89*,0.41,38,0.1,0.53,0.6
CCOC(=O)C1CCCN(c2ncnc3c2[nH]c2cccc(OC)c23)C1 (configuration not stated),63*,.,47,0.4,1.6,0.5
CCSc1nnc(-c2cccnc2)n1-c1ccc(C)c(Cl)c1,15,1.7,8,0.9,2.1,0.9
CCCc1nn(C)c2c1C(c1ccncc1)C(C#N)=C(N)O2 (configuration not stated),49,-0.73,72*,0.5,1.3,0.3
CCOc1ccc(N(CC(=O)O)S(=O)(=O)c2ccc(OC)c(OC)c2)cc1,5,0.55,7,1,0.85,0.9
CCCSc1nc(N2CCCC2)c2c(c1C#N)CC(C)(C)OC2,57*,-0.99,94*,0.4,-0.46,0.1
COc1ccc(C2=Nn3c(nnc3-c3ccccc3OC)SC2)cc1OC,65*,-1.1,53*,0.4,-0.1,0.5
Cc1cccc(N2CCN(C(=O)C(C)C)CC2)c1C,18,-0.05,17,0.8,0.7,0.8
O=C1C(=C2SCCCS2)CC/C1=C\c1ccc(F)cc1,51*,-1.8,19,0.5,0.52,0.8
COC(=O)[C@@H]1C[C@@]2(O)[C@H](O)[C@H](O)[C@H](O)C[C@H]2N1Cc1ccc(-c2ccccc2)cc1,.,.,.,.,0.006,.
O=C(Nc1cccc(O)c1)c1ccc(Br)c(S(=O)(=O)N2CCCCC2)c1,0,-2.2,5,1,-0.41,1
O=C(Nc1ccccc1)/C(=C\c1ccncc1)NC(=O)c1ccccc1,100*,0.13,96*,0,0.21,0
CCOC(=O)Cn1nnnc1CN(Cc1ccc(OC)cc1)Cc1cc2cc(CC)ccc2[nH]c1=O,97*,0.44,95*,0,-5.4*,0
